An excerpt weighted towards active compounds, which were near 4.1% of everything screened.
Mac1 fbg enh: CD11b/CD18-fibrinogen binding enhancement. P05107+P11215. K562 CD11b/CD18 adhesion to fibrinogen, ATPlite luminescence. activation, % at 10 µM. 0.07% of 93,000 active. AID 1499;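 active = 10 µM primary screen giving 50% or more activity, confirmed by 40% or more on retest at that dose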
MRP-1 activ: activates MRP-1 | H69AR cells + doxorubicin, viability rescue, CellTiter-Glo | viability increase, % at 10 µM | 0.61% of 140,000 active;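 active = viability gain under doxorubicin at or above a set limit, the compound median plus 3 SD, cut at about 4.7% in these data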;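 note: MRP-1 overexpressing cells given doxorubicin 25 µM after compound pretreatment; 18-22 h compound pretreatment then 72 h with doxorubicin before readout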
Pyk2 oligo antag: antagonists of human Pyk2 oligomerization | Q14289 | Q293 cells, Pyk2 FERM NanoBiT luminescence; active compounds read low | z-score (the deposit names both 25 µM and 10 µM) | 0.83% of 99,000 active;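 active = Z-score of -3 or lower, scaled per plate to the spread of control and sample wells; inactive = z-score above -3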;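 note: negative z-score means lost luminescence so less FERM oligomerization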
Target sequence (Q14289 whole entry, looked up): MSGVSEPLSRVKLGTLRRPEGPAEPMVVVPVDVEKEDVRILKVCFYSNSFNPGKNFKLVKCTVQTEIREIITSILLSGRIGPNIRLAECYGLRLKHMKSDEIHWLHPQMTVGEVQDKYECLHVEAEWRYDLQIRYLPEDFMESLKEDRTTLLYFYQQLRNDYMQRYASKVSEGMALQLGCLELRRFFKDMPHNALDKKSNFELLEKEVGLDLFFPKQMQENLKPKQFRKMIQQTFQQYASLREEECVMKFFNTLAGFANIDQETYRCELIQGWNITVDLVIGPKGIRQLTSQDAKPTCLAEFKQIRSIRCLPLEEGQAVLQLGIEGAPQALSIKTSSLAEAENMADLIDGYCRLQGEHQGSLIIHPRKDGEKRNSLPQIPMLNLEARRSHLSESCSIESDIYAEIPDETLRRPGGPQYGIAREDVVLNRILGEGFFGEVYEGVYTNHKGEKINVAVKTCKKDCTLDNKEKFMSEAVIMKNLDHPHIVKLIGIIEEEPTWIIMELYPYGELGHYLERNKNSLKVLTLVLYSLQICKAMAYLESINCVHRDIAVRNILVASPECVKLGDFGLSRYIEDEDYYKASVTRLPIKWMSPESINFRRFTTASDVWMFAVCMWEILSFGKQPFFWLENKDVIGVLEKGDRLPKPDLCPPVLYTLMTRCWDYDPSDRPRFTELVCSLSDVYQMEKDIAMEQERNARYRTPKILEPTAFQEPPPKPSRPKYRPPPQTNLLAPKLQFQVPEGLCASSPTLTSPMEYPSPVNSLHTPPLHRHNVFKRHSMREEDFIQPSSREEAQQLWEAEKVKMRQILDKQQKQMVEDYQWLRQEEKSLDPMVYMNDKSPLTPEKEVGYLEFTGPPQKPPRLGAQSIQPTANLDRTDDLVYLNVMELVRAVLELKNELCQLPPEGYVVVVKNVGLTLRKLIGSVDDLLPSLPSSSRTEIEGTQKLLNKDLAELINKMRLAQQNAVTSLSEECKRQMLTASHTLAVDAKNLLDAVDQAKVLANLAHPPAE
Cav32 inh: inhibitors of human Cav3.2 T-type calcium channel. O95180. Cav3.2-expressing cells, Fluo-4 calcium fluorescence FDSS; active compounds read low. B-score at 10 µM. 4% of 100,000 active;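 active = single-dose well whose peak fluorescence ratio is a statistical outlier from its plate by either plate-standardised score or position-corrected B-score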
MRP reversal: reverses drug resistance mediated by MRP. AID 602. differential viability (reversal), % at 10 µM. 0.04% of 85,000 active. H69AR cells + 2 uM doxorubicin, CellTiter-Glo, 72 h;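 active = viability drop by adding the cancer drug above about 55%, with treated viability meeting a 40% cutoff, limit read from the data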;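 note: larger differential means the compound sensitizes cells more to doxorubicin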
CD11b adhes inh: CD11b/CD18-fibrinogen binding inhibition | inhibition, % at 10 µM | K562 CD11b/CD18 adhesion to fibrinogen, ATPlite luminescence; Mn2+ added to activate the integrin | P05107+P11215 | 0.54% of 93,000 active;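 active = primary inhibition of 50% or more at 10 µM, then 40% or more on retest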
Hits are given with their value.

What do the screens show for `Cc1nn(C)cc1NC(=O)c1nn(C)cc1[N+](=O)[O-]`?
MRP-1 activ: inactive

How did CCCCC(=O)NCCc1cc2ccc(OC)cc2[nH]c1=O do in these assays?
MRP-1 activ: inactive; Pyk2 oligo antag: inactive; Cav32 inh: inactive; MRP reversal: inactive

What do the screens show for `CCOC(=O)c1c(C=O)c(C)n(Cc2ccccc2)c1C`?
Mac1 fbg enh: inactive; MRP-1 activ: inactive; Pyk2 oligo antag: inactive; Cav32 inh: inactive; MRP reversal: inactive; CD11b adhes inh: inactive

What do the screens show for `O=C(CC1SC(N2CCCCC2)=NC1=O)Nc1cccc(C(F)(F)F)c1` (stereo unspecified)?
MRP-1 activ: inactive; Pyk2 oligo antag: inactive; Cav32 inh: inactive; MRP reversal: inactive

Results for COC(=O)C(C)N(C(=O)c1ccc(C(=O)c2ccccc2)cc1)c1c(C)cccc1C (stereo unspecified) ?
Mac1 fbg enh: inactive; MRP-1 activ: inactive; Pyk2 oligo antag: inactive; Cav32 inh: -4.5; MRP reversal: inactive; CD11b adhes inh: inactive

Results for CC(Nc1nc(N2CCCCC2)nc2ccccc12)c1ccccc1 (stereo unspecified) ?
Mac1 fbg enh: inactive; MRP-1 activ: inactive; Pyk2 oligo antag: inactive; Cav32 inh: -7; MRP reversal: inactive; CD11b adhes inh: inactive

How did O=C(c1ccco1)N1CCN=C1SCc1ccc(F)cc1 do in these assays?
Mac1 fbg enh: inactive; MRP-1 activ: 6.0; Cav32 inh: inactive; MRP reversal: inactive; CD11b adhes inh: inactive

Results for Cc1cc(C)cc(-n2c3nc4ccccc4nc3c3c(=O)n(Cc4ccco4)cnc32)c1 ?
Mac1 fbg enh: inactive; MRP-1 activ: inactive; Pyk2 oligo antag: inactive; Cav32 inh: inactive; MRP reversal: inactive; CD11b adhes inh: inactive

What do the screens show for `Fc1ccc(C(c2nnnn2CCc2ccccc2)N2CCCc3ccccc32)cc1` (stereo unspecified)?
Mac1 fbg enh: inactive; MRP-1 activ: inactive; Pyk2 oligo antag: inactive; Cav32 inh: -7.9; MRP reversal: inactive; CD11b adhes inh: inactive

Results for COc1ccc(N2CCN(C(=O)COc3ccc(Cl)cc3Cl)CC2)cc1 ?
Mac1 fbg enh: inactive; MRP-1 activ: inactive; Pyk2 oligo antag: inactive; MRP reversal: inactive; CD11b adhes inh: inactive

What do the screens show for `CCCOc1cccc(C(=O)Nc2cc(NC(=O)c3ccco3)ccc2OC)c1`?
Mac1 fbg enh: inactive; MRP-1 activ: inactive; Pyk2 oligo antag: inactive; Cav32 inh: -6.4; CD11b adhes inh: inactive

What do the screens show for `Cc1cccc(N2C(=O)CSC2c2cccnc2)c1` (stereo unspecified)?
Mac1 fbg enh: inactive; MRP-1 activ: inactive; Pyk2 oligo antag: inactive; Cav32 inh: inactive; MRP reversal: inactive; CD11b adhes inh: inactive

What do the screens show for `O=C(Nc1nnc(C2CC2)s1)c1ccc(Cl)c(S(=O)(=O)N2CCc3ccccc3C2)c1`?
Mac1 fbg enh: inactive; MRP-1 activ: inactive; CD11b adhes inh: inactive

What do the screens show for `Oc1ccc(-c2[nH]ncc2-c2ccc(Cl)cc2)c(O)c1`?
MRP-1 activ: inactive; Pyk2 oligo antag: inactive; Cav32 inh: inactive; MRP reversal: inactive

What do the screens show for `O=C(CSc1nnnn1-c1cccc2ccccc12)Nc1ccc(N2CCOCC2)c(Cl)c1`?
Mac1 fbg enh: inactive; MRP-1 activ: inactive; Pyk2 oligo antag: -3.31; Cav32 inh: inactive; MRP reversal: inactive; CD11b adhes inh: inactive

How did Cc1ccccc1N=C(NOCc1ccccc1)c1nonc1N do in these assays?
MRP-1 activ: inactive; Pyk2 oligo antag: inactive; Cav32 inh: -6.56; MRP reversal: inactive

Results for O=C1Nc2ccccc2CCC1Sc1nnc(-c2ccc(Cl)cc2)s1 (stereo unspecified) ?
MRP-1 activ: 6.6; Pyk2 oligo antag: inactive; MRP reversal: inactive

How did CCN(CC)CCn1c(NCc2nc3ccccc3n2Cc2ccccc2)nc2ccccc21 do in these assays?
Mac1 fbg enh: inactive; MRP-1 activ: inactive; Pyk2 oligo antag: inactive; Cav32 inh: -4.2; MRP reversal: inactive; CD11b adhes inh: inactive

Results for COc1cc(NC(=O)CSc2nc3cc(C)ccc3cc2C)c(C(=O)O)cc1OC ?
MRP-1 activ: inactive

Screening data deposited in PubChem by several laboratories.
